Out of some 39,000 compounds screened, about 220 (0.56%) showed activity. The list comes from a sample in which actives are over-represented; it also holds similar structures and randomly drawn compounds. A number with no mark means an inactive call.
The molecules below were run on Escherichia coli K-12 BW25113 (assay: relative growth (OD600 normalised to plate interquartile mean) (fraction); higher = less growth inhibition, active = 0.2 or less). Details: 50 µM; LB; incubation time: overnight (16-24 h).
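Further: Wild-type cells incubated without shaking, value is the mean of two biological replicates.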

| SMILES | relative growth |
| --- | --- |
| CN(C)C(=O)[C@H]1C[C@@H]2CCN(S(C)(=O)=O)C[C@H]2O1 | 0.988 |
| Cn1cnc(S(=O)(=O)N2C[C@@H](O)COC[C@H]3O[C@@H](CC(=O)N4CCN(c5ccccc5)CC4)CC[C@@H]32)c1 | 1.02 |
| C[C@@H]1CCCCO[C@H](CN(C)C)[C@H](C)CN([C@@H](C)CO)C(=O)c2cc(NS(=O)(=O)c3cn(C)cn3)ccc2O1 | 0.994 |
| CCOC(=O)CCC(=O)OC1C(OC2C(C)C(OC3CC(C)(OC)C(O)C(C)O3)C(C)C(=O)OC(CC)C(C)(O)C(O)C(C)C(=O)C(C)CC2(C)O)OC(C)CC1N(C)C (stereo not given) | 0.709 |
| NC1CCN(Cc2ccccc2)CC1 | 1.09 |
| CNC(=O)NCc1ccc2c(c1)OCO2 | 1 |
| C[C@@H]1CN([C@H](C)CO)C(=O)c2cc(NS(=O)(=O)c3ccc(F)cc3)ccc2O[C@H]1CN(C)S(=O)(=O)c1cn(C)cn1 | 1.04 |
| Cl.NCCCC(=O)O [gamma-AMINOBUTYRIC ACID HYDROCHLORIDE] | 0.905 |
| CC(C)NC(=O)N[C@H]1CC[C@H](CCN)O[C@@H]1CO | 0.987 |
| CC(C)NC(=O)Nc1ccc2c(c1)C(=O)N([C@H](C)CO)C[C@H](C)[C@@H](CN(C)C(=O)C1CCCCC1)OCCCC[C@@H](C)O2 | 0.984 |
| C[C@@H]1CN([C@@H](C)CO)C(=O)c2cc(C#Cc3ccc(F)cc3)cnc2O[C@@H]1CN(C)Cc1ccccn1 | 0.995 |
| CC(=O)NC[C@H]1CN(c2ccc(N3CCN(C(=O)CO)CC3)c(F)c2)C(=O)O1 | 0.38 |
| C[C@H](CO)N1C[C@H](C)[C@H](CN(C)S(=O)(=O)c2ccc(Cl)cc2)Oc2ccc(NC(=O)CCCN(C)C)cc2C1=O | 0.989 |
| CC[C@H]1OC(=O)[C@H](C)[C@@H](O[C@H]2C[C@@](C)(OC)[C@@H](O)[C@H](C)O2)[C@H](C)[C@@H](O[C@@H]2O[C@H](C)C[C@H](N(C)C)[C@H]2O)[C@](C)(O)C[C@@H](C)[C@@H]2N[C@@H](COCCOC)O[C@H]([C@H]2C)[C@]1(C)O | 0.469 |
| CC(C)[C@@H](CC[C@@H](C)[C@H]1CC[C@H]2[C@@H]3[C@H](O)C[C@H]4C[C@@H](NCCCNCCCCN)CC[C@]4(C)[C@H]3CC[C@]12C)OS(=O)(=O)O | 0.137 (active) |
| NC[C@H]1O[C@H](O[C@H]2[C@H](O[C@@H]3O[C@H](CO)[C@@H](O)[C@H]3O)[C@@H](O)[C@H](N)C[C@@H]2N)[C@H](N)[C@@H](O)[C@@H]1O | 0.515 |
| COC(=O)NN=Cc1c[n+]([O-])c2ccccc2[n+]1[O-] | 0.574 |
| C[C@H]1CN([C@@H](C)CO)C(=O)Cc2cc(NS(=O)(=O)c3ccc(Cl)cc3)ccc2O[C@H]1CN(C)Cc1ccc(-c2ccccc2)cc1 | 0.992 |
| CCCN1C[C@H](C)[C@@H](O)[C@](C)(O)[C@@H](CC)OC(=O)[C@H](C)[C@@H](O[C@H]2C[C@@](C)(OC)[C@@H](O)[C@H](C)O2)[C@H](C)[C@@H](O[C@@H]2O[C@H](C)C[C@H](N(C)C)[C@H]2O)[C@](C)(O)C[C@H]1C | 0.116 (active) |
| NC(=O)[C@@H]1CC[C@@H]2CN1C(=O)N2OS(=O)(=O)O | 0.19 (active) |
| NCC1OC(OC2C(N)CC(N)C(OC3OC(CO)C(O)C(N)C3O)C2O)C(N)C(O)C1O.O=S(=O)(O)O (stereo not given) | 0.0483 (active) |
| CN(C)CC(=O)N[C@@H]1CC[C@@H](CC(=O)O)O[C@@H]1CO | 0.983 |
| C[C@@H]1CCCCO[C@H](CN(C)C(=O)c2ccccc2)[C@@H](C)CN([C@@H](C)CO)C(=O)c2cc(NS(=O)(=O)c3ccccc3)ccc2O1 | 0.956 |

| SMILES | relative growth |
| --- | --- |
| CC[C@H]1OC(=O)[C@H](C)[C@@H](O[C@H]2C[C@@](C)(OC)[C@@H](O)[C@H](C)O2)[C@H](C)[C@@H](O[C@@H]2O[C@H](C)C[C@H](N(C)C)[C@H]2O)[C@](C)(OC)C[C@@H](C)C(=O)[C@H](C)[C@@H](O)[C@]1(C)O | 0.0351 (active) |
| Cc1ccc(S(=O)(=O)N(C)C[C@@H]2Oc3ccc(NS(=O)(=O)c4ccc(F)cc4)cc3C(=O)N([C@H](C)CO)C[C@@H]2C)cc1 | 1.08 |
| CN(C)CC(=O)N[C@@H]1C=C[C@H](CC(=O)NCCN2CCCCC2)O[C@@H]1CO | 0.999 |
| C[C@H]1CCCCO[C@H](CN(C)Cc2ccccc2)[C@@H](C)CN([C@@H](C)CO)C(=O)c2cc(NC(=O)Nc3cccc4ccccc34)ccc2O1 | 0.996 |
| CCC1OC(=O)C(C)C(OC2CC(C)(OC)C(O)C(C)O2)C(C)C(OC2OC(C)CC(N(C)C)C2O)C(C)(O)CC(C)C2NC(COCCOC)OC(C2C)C1(C)O (stereo not given) | 0.433 |
| CCc1nnc(N)[nH]1 | 0.947 |
| O=C1C[C@]2(c3ccc([N+](=O)[O-])cc3)C(=O)N(C3CC3)c3cc(CO)ccc3[C@H]2N1CC12CC3CC(CC(C3)C1)C2 | 1.01 |
| NC[C@H]1O[C@H](O[C@@H]2[C@H](O)[C@@H](O[C@H]3O[C@H](CO)[C@@H](O)[C@H](N)[C@H]3O)[C@H](N)C[C@@H]2N)[C@H](O)[C@@H](O)[C@@H]1O | 0.983 |
| CN1CCN(C(=O)C[C@H]2CC[C@@H]3[C@H](COC[C@H](O)CN3CC3CCCC3)O2)CC1 | 1 |
| Cc1noc(C)c1NC(=O)Nc1cccc2c1O[C@@H](CN(C)Cc1ccc(-c3ccccc3)cc1)[C@H](C)CN([C@@H](C)CO)C2=O | 1.01 |
| C[C@@H]1CCCCO[C@H](CN(C)C(=O)NC2CCCCC2)[C@@H](C)CN([C@H](C)CO)C(=O)c2cc(NS(=O)(=O)c3ccccc3)ccc2O1 | 0.983 |
| NC[C@H]1O[C@H](O[C@H]2[C@@H](O[C@@H]3O[C@H](CO)[C@@H](O)[C@H]3O)[C@@H](O)[C@H](N)C[C@@H]2N)[C@H](N)[C@@H](O)[C@@H]1O | 0.981 |
| NC[C@H]1O[C@H](O[C@H]2[C@H](O)[C@@H](O[C@H]3O[C@H](CO)[C@@H](O)[C@H](N)[C@H]3O)[C@H](N)C[C@@H]2N)[C@H](N)[C@@H](O)[C@@H]1O | 0.0328 (active) |
| CO/N=C(\C(=O)N[C@@H]1C(=O)N2C(C(=O)O)=C(C[N+]3(C)CCCC3)CS[C@H]12)c1csc(N)n1 | 0.0339 (active) |
| C[C@@H]1CN([C@H](C)CO)C(=O)c2ccccc2-c2ccccc2CO[C@@H]1CN(C)C(=O)Nc1cccc(F)c1 | 1.01 |
| CC[C@H]1OC(=O)[C@H](C)[C@@H](O[C@H]2C[C@@](C)(OC)[C@@H](O)[C@H](C)O2)[C@H](C)[C@@H](O[C@@H]2O[C@H](C)C[C@H](N(C)C)[C@H]2O)[C@](C)(O)C[C@@H](C)C(=O)[C@H](C)[C@@H](O)[C@]1(C)O | 0.0484 (active) |
| O=C(CCCCCC(=O)N/N=C/[C@H](O)[C@@H](O)[C@H](O[C@@H]1O[C@H](CO)[C@H](O)[C@H](O)[C@H]1O)[C@H](O)CO)NO | 1.01 |
| COCC#Cc1ccc2c(c1)O[C@H](CN(C)C(=O)C1CCOCC1)[C@H](C)CN([C@@H](C)CO)S2(=O)=O | 1.01 |
| O=C(OC(C(F)(F)F)C(F)(F)F)N1CCN(Cc2ccc(C(F)(F)F)cc2N2CCCC2)CC1 | 0.994 |
| O=C(C[C@H]1C[C@@H]2c3cc(NS(=O)(=O)c4ccc(F)cc4)ccc3O[C@@H]2[C@@H](CO)O1)NCc1ccccn1 | 1.01 |
| NCC[C@H]1CC[C@H](NC(=O)NC2CCCCC2)[C@H](CO)O1 | 0.986 |
| CC1=C(C(=O)O)N2C(=O)C(NC(=O)C(N)c3ccc(O)cc3)C2SC1 (stereo not given) | 0.986 |

From the supplement of paper PMC9446081
